# Assay outcomes deposited in PubChem BioAssay by National Center for Advancing Translational Sciences (NCATS).
# Only some compounds are listed: those with a hit (about 7.9% of all), similar ones and a draw of the others.
# HCV inhibitor: HCV inhibition; Potency, µM (highest dose often 41.8 µM), hits mostly inhibitors; Huh7.5.1 HCVcc-Cre infection, luciferase reporter, 44 h; 3.4% of 340,000 active; active means well fitted inhibition curve with a large enough effect; inconclusive means small, poorly fitted or top-dose-only effect, or another doubt; inactive means no such curve, though single readings can be large or run the other way
#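 Whole-lifecycle infectious HCVcc-Cre system; cells 1,000/well, compound then virus (~0.5 moi) added 4 h after plating, 44 h culture. Luciferase read 15 sec following 15 min substrate incubation, room temp.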
# MARV entry inh: inhibitors of Marburg virus binding or cell entry | Marburg virus pseudotyped entry inhibition, cell reporter | Potency, µM (highest dose often 37.8 µM), hits mostly inhibitors | 1.8% of 300,000 active; calls by dose curve; tested in HEK293 cells
# HCMV inh: inhibitors of human cytomegalovirus; 4.5% of 410,000 active; HFF cells, HCMV-luciferase reporter, 72 h; active compounds read low; AID 1259415; activity change, negative = inhibition, % at 57.5 µM; in the data active means activity change below about -60%; inconclusive means no clear call, values can overlap the other calls; inactive means above about -39%
#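 Cell-based, HFFs, 1000 cells/well, 16 h 37C; cpds in DMSO + HCMV-luc, MOI 1 PFU/cell; 72 h 37C; OneGlo luminescence after 5 min RT; norm. to buffer vs Salinomycin 10uM.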
# FMDV inh: antivirals against foot and mouth disease virus; FMDV antiviral cell-based qHTS; Potency, µM (titrated, usually from 57.9 µM), most hits filed as inhibitors; 1.2% of 410,000 active; calls by dose curve; tested in HEK293T cells; further: read-out not given here; nearly all actives have a fitted effect of over 45% in size
# LASV entry inh: blocks Lassa virus binding to or entry into cells. Potency, µM (doses to about 37.9 µM), usual class: inhibitors. AID 540256. 1.2% of 300,000 active. Lassa virus pseudotype entry inhibition, cell reporter; calls by dose curve; tested in HEK293 cells; further: nearly all actives have a fitted effect of over 50% in size
# A number is an active result; . = inactive; ? = inconclusive; / = not tested or not shown.
SMILES,HCV inhibitor,MARV entry inh,HCMV inh,FMDV inh,LASV entry inh
Cc1cccc(N=C2NN=C(c3ccc4c(c3)OCCO4)CS2)c1,.,?,.,.,?
CCOc1ccccc1CNC(=O)CCc1c(C)nn(-c2ccc(N3CCCC3)nn2)c1C,/,/,-60,.,.
c1ccc2c(c1)CSc1ccccc1C2C1=NCCN1 (stereo unspecified),.,?,.,.,.
CC(C)CCn1c(N)c(C(=O)OCC2CCCO2)c2nc3ccccc3nc21 (stereo unspecified),13µM,?,.,.,?
CCN(CC)CCSc1nnc2c3cc(F)ccc3n(Cc3ccccc3)c2n1,?,.,.,.,?
S=c1[nH]nc(-c2ccc(Cl)cc2Cl)n1-c1ccc2c(c1)OCCO2,.,.,.,.,?
O=C(CSc1ncccn1)NC(=O)NC1CCCC1,/,/,.,.,/
COc1ccc(-c2nc3ccccc3n2Cc2ccc(C)cc2)cc1,?,.,.,.,.
CCOC(=O)C1(CCOC)CCN(C/C=C/c2ccccc2OC)CC1,11µM,/,.,?,/
CC(C)c1nc(NCCO)c(C#N)c2c1CCCC2,?,.,-66,?,.
Nc1ncnc2c1ncn2[C@@H]1O[C@H](C(=O)Nc2cc(C(F)(F)F)cc(C(F)(F)F)c2)[C@@H](O)[C@H]1O,/,/,.,?,/
CC(C)CC(COCc1ccc(F)cc1)N1CCN(C(=O)c2cccc(C(F)(F)F)c2)CCC1=O (stereo unspecified),.,?,.,.,21µM
CCn1c2ccccc2c2cc(/C=N/n3cn[nH]c3=S)ccc21,11µM,10µM,.,.,.
Cc1ccc(N2CCN(Cc3nnc(-c4ccc5c(c4)OCO5)o3)CC2)c(C)c1,/,.,.,.,.
CCOC(=O)c1c(NC(NC(=O)CF)C(Cl)(Cl)Cl)sc2c1CCCC2 (stereo unspecified),?,?,.,.,?
FC(F)(F)c1ccc(CN2C[C@@H]3C(c4ccc(Cl)nc4)C4(c5cccnc5)CC3(C4)[C@H]2c2ccccc2)cc1 (stereo partly specified),.,/,-67.4,?,/
CCN(CC)c1ccc(NC(=O)COc2ccc(-n3cnnn3)cc2)cc1,22µM,.,.,.,.
COc1ccc(-c2cc(C(F)(F)F)n3nc(C(=O)Nc4cccc(C(F)(F)F)c4)c(Br)c3n2)cc1,/,/,.,.,.
CCCc1c(-c2ccc(F)cc2F)ncn1Cc1cccc(-c2ccccc2)c1,/,/,-87,?,/
COc1ccc(N2CCN(C(=O)c3cc4c(C)nc5ccccc5c4o3)CC2)cc1,?,/,-100,?,/
CN(Cc1ccccc1)c1nc(CN2CCOCC2)nc2scc(-c3ccccc3)c12,.,.,.,?,.
Cc1ccc(S(=O)(=O)c2nc(S(C)(=O)=O)sc2N2CCCCC2C)cc1 (stereo unspecified),.,/,-75.2,.,/
CCC1OC23CCCCC2C(C#N)(C(=N)O3)C1(C#N)C#N (stereo unspecified),.,.,?,14.1µM,.
CCc1ccccc1-n1nnc(-c2nsc(NC(=O)c3ccc(C)c(C)c3)n2)c1C,/,/,-92,11µM,?
COc1ccccc1CCC(=O)Nc1ncc(C)s1,?,/,.,.,/
SMILES,HCV inhibitor,MARV entry inh,HCMV inh,FMDV inh,LASV entry inh
COc1cccc2sc(N3CCN(C(=O)c4ccc([N+](=O)[O-])o4)CC3)nc12,7.9µM,.,/,?,?
CC(C)C1N(c2ccccc2)C(N)=C(C#N)C1(C#N)C#N (stereo unspecified),?,.,-66,?,.
Cc1ccc(S(=O)(=O)N(C)C)cc1NC(=S)NC(C)CCCC(C)C (stereo unspecified),?,?,-73.0,?,?
COc1ccc(S(=O)(=O)N2CCOCC2)cc1NC(=O)CSc1ccccc1,/,.,.,.,.
Cc1ccc(S(=O)(=O)N(C)C)cc1NC(=S)NC(C)CCC(C)C (stereo unspecified),?,?,.,.,?
CN1CCN(C(=S)c2ccc(N(C)C)cc2)CC1,.,.,-108,.,.
CNC(=O)COc1ccc(NC(=O)c2ccc(-c3nn(C)c(=O)c4ccccc34)cc2)cc1,/,.,.,.,?
CCn1c(COc2cc(C)cc(C)c2)nnc1SCC(=O)N1CCN(c2ccccc2)CC1,?,.,?,?,.
S=C(Nc1ccccc1)N1CCN(C(=S)c2ccccc2)CC1,.,.,-102,.,?
CC(C)OC(=O)c1c(N)n(CC2CCCO2)c2nc3ccccc3nc12 (stereo unspecified),.,?,.,.,.
O=C(Nc1cccc(O)c1)c1cc(-c2ccc3c(c2)OCO3)on1,.,?,.,11µM,?
CC1CCCCC1NC(=O)c1nn(C)c2c1CS(=O)(=O)c1ccccc1-2 (stereo unspecified),.,/,.,.,/
CCn1c(CNC(=O)c2cccc(C)c2)nnc1SCC(=O)N1CCOCC1,.,?,.,.,.
CC(C)(C)NC(=O)C(c1ccc(O)cc1)N(C(=O)CCC(=O)Nc1nccs1)c1ccccc1F (stereo unspecified),.,?,?,.,.
COc1ccc(C2(c3ccc(OC)cc3)NC(=O)N(CC(=O)N(C)C3CCC(C)CC3)C2=O)cc1 (stereo unspecified),?,?,.,?,.
CN(C)CCCOc1ccc2c(c1)Sc1ccccc1CC2=O,10µM,?,.,.,.
Cc1ccc(-c2nnc(Nc3cccc(O)c3)c3ccccc23)cc1S(=O)(=O)N1CCCCC1,/,/,-74,.,?
COc1ccc(C)cc1Nc1nc(N)c2cc(OC)c(OC)cc2n1,?,?,.,.,?
CCOC(=O)C1(Cc2cccc(OC)c2)CCN(Cc2cnc(N)nc2)CC1,.,?,.,.,.
CCOC(=O)C1(Cc2cccc(F)c2)CCN(Cc2c(C)nn(CC)c2C)CC1,13µM,/,?,?,/
O=C1C=CN(S(=O)(=O)c2ccc(Cl)cc2)C(c2cccs2)C1 (stereo unspecified),/,/,.,/,/
O=C(CN1C(=O)C2CC=CCC2C1=O)Nc1nc(-c2ccc(F)c(F)c2)cs1 (stereo unspecified),10µM,/,.,?,/
Cc1cc(C(=O)CSc2ccc(F)cc2)cc(C)c1OC(=S)N(C)C,?,?,-92.2,0.794µM,?
CCCCCn1c(=O)[nH]c2cc(C(=O)N3CCN(c4ccc(OC)cc4)CC3)ccc2c1=O,/,?,.,.,.
CCOC(=O)c1ccc(CN(Cc2ccccc2)S(=O)(=O)c2ccc(C)cc2)cc1,/,/,.,.,11µM
SMILES,HCV inhibitor,MARV entry inh,HCMV inh,FMDV inh,LASV entry inh
CCOC(=O)C1(Cc2cccc(OC)c2)CCN(Cc2cccc(OC)c2OC)CC1,10µM,?,?,?,.
CC(=O)OC1(C)CC(C)C(=O)C(C(O)CC2CC(=O)NC(=O)C2)C1 (stereo unspecified),0.5µM,/,-105,?,/
Cc1c(C(=O)C(=O)N2c3ccccc3CC2C)c2ccccc2n1C (stereo unspecified),.,?,-63.7,.,?
COc1ccc(-c2ccc(C(=O)NCC3Cc4cccc(-c5nc(C)cnc5C)c4O3)o2)cc1 (stereo unspecified),/,/,/,.,/
CC1(C)CC(NC(=O)C2=C(C(=O)NC3CC(C)(C)NC(C)(C)C3)CCCC2)CC(C)(C)N1,/,.,/,/,/
COc1ccc(C(C(=O)NCC2CCCO2)N(C(=O)CNC(=O)c2ccco2)c2cc(C)ccc2C)cc1OC (stereo unspecified),.,.,.,.,.
COCCOC(=O)c1[nH]c2c(c1C)C(=O)CC(c1ccco1)C2 (stereo unspecified),?,/,-67,?,/
O=C(O)C[C@H](SCc1ccc(C(=O)O)o1)C(=O)O,/,.,/,/,/
